Screens from PubChem.
Most compounds without a hit are left out; they make up all but 10% or so of the library.
NPR1 antag – antagonists of human natriuretic peptide receptor Npr1. HEK293 hNpr1 GloSensor cGMP, ANP-stimulated luminescence. Potency, µM (series often up to 46.3 µM), for inactives: at the highest dose activity change, negative = inhibition, most hits filed as inhibitors. AID 1347048. 76,000 compounds, 1.6% hits; calls by dose curve; further: nearly all actives have a fitted effect of over 60% in size
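Compound pre-incubated 30 min at room temperature on GloSensor-loaded HEK293 cells stably carrying hNpr1 and the pGS-40F cGMP biosensor. Stimulation uses hNppA at 0.1 nM final; luminescence is taken at baseline and 20 min post-agonist.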
Luciferase inh – Photinus pyralis luciferase inhibition | P08659 | purified P. pyralis luciferase, luminescence, biochemical | Potency, µM (top dose mostly 115 µM), hits mostly inhibitors | 76,000 compounds, 2.5% hits | AID 1347043; further: nearly all actives have a fitted effect of over 65% in size
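Biochemical qHTS: compound (6-point titration) added to 10uM D-luciferin plus 10uM ATP in Tris acetate pH 7.5 buffer with Mg, Tween-20 and BSA, then purified enzyme at 10nM; light output imaged.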
NIH3T3 tox – NIH 3T3 cell cytotoxicity. NIH 3T3 viability, CellTiter-Glo ATP luminescence, 48-72 h. Potency, µM (series often up to 96.7 µM), for the others: at the top dose activity change, negative = cytotoxicity, hits mostly inhibitors. 94,000 compounds, 4.3% hits; further: nearly all actives have a fitted effect of over 55% in size
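First NIH 3T3 cells are plated at 400 cells/well; next compound is pinned in; then plates incubate 48 or 72 hr at 37 °C; finally CellTiter-Glo is added and luminescence read after 10 min.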
HEK cytotox – cytotoxic compounds in HEK 293 cells; Potency, µM (titrated, usually from 115 µM), without a hit: at the top dose activity change, negative = cytotoxicity, hits mostly inhibitors; AID 1345083; 94,000 compounds, 6.6% hits; HEK 293 viability, ATP luminescence (CellTiter-Glo), 48-72 h; further: nearly all actives have a fitted effect of over 60% in size
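Luminescence from cellular ATP, measured with CellTiter-Glo, indicates HEK 293 viability. Cells plated at 250 cells/well are treated with compound for 48 or 72 hr at 37 degree Celsius before reagent addition.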
GPT2 inhibitor – blocks human glutamate pyruvate transaminase 2 | 100,000 compounds, 0.25% hits | AID 1671188 | Q8TD30 | Potency, µM (series often up to 57.7 µM), for inactives: at the highest dose activity change, negative = inhibition, actives largely listed as inhibitors | Recombinant GPT2, coupled pyruvate oxidase/HRP Amplex Red fluorescence; further: nearly all actives have a fitted effect of over 60% in size
Target sequence (Q8TD30 whole entry, looked up): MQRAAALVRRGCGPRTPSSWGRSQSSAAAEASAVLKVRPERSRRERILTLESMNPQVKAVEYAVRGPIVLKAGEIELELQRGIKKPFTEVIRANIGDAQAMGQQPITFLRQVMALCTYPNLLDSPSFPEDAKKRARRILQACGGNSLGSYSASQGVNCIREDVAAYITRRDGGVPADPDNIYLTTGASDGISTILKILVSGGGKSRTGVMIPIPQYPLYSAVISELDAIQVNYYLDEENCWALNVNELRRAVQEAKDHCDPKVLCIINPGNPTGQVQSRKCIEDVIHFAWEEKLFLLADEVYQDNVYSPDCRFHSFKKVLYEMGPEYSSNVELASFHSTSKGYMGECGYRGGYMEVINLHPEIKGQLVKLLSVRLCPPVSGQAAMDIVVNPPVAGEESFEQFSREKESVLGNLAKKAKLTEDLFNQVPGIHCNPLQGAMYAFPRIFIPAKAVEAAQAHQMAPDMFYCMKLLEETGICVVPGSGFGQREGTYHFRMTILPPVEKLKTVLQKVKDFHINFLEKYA
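Recombinant GPT2 (10ng/uL) with 250uM a-KG and 2mM L-alanine, 30 min at room temperature, in HEPES pH 7.5 buffer. Pyruvate detected by pyruvate oxidase/HRP/Amplex Red fluorescence after 30 min in the dark; AOA (50uM) as positive control.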
The depositor's hits bear a star; i = inactive; ? = inconclusive; / = no result given; [ ] = remark or other dose. Unless noted, the call rests on the fitted dose curve; in most records, active means well fitted curve in the direction sought with a large enough effect; inconclusive means small, poorly fitted or top-dose-only effect, or another doubt; inactive means no such curve, though single readings can be large; an effect the other way counts as inactive or inconclusive. On the % scale 0 is the no-effect control and ±100 the full control effect; potency means the concentration at half of the fitted maximal effect.

SMILES | NPR1 antag | Luciferase inh | NIH3T3 tox | HEK cytotox | GPT2 inhibitor
Cn1cc(-c2cn(C)c(=O)n3cc(CNc4ccccc4)nc23)cn1 | 2%[70.6 µM] | ? | ? | -28%[172 µM] | -5%[88.5 µM]
Cc1coc2c1C(=O)C(=O)c1c-2ccc2c1CCCC2(C)C | / | / | / | / | 14µM*
O=C(Cc1cccc(Cl)c1)N1CCCC(c2nn(-c3ccccc3)c(=O)[nH]2)C1 (stereo not given) | 2% | i | ? | 45µM* | i
O=C(CC[C@H]1NC(=O)c2ccccc2NC1=O)Nc1ncn[nH]1 | 1% | i | i | i | i
O=C(O)c1cccc2c1CCN2S(=O)(=O)c1ccccc1 | 3% | i | ? | 1% | i
O=C(C[C@@H]1CCNC[C@@H]1Cc1cc(COc2ccccc2)on1)NCc1ccc(F)cc1 | -14% | i | ? | ? | i
CCc1csc(CNC(=O)c2ccc(OCC3(C)CCCNC3)nc2)n1 (stereo not given) | 3% | ? | 0% | 3% | -4%
CN(CC(=O)N1CCC(CCOc2ccc(F)cc2)C1)S(=O)(=O)c1ccc2c(c1)oc(=O)n2C (stereo not given) | ? | i | ? | 35µM* | i
Cn1cc(CNc2ccc(-c3nc(CCCc4ccccc4)no3)cn2)cn1 | ? | 40µM* | ? | ? | 1%[11.5 µM]
CN(Cc1ccsc1)C1CCCc2ccccc21 (stereo not given) | 4%[70.6 µM] | i | -19%[138 µM] | -24%[172 µM] | i
COc1ccc(-n2c(=O)c3c(n2Cc2ccccc2)CN(C(=O)COc2ccccc2)CC3)cc1 | -3% | i | 40µM* | -7% | i
COc1ncccc1-c1cnc2[nH]cc(CC(=O)Nc3nc(C)cs3)c2c1 | ? | i | 32µM* | 35µM* | i
O=C(N[C@H]1C[C@H]2C(=O)NC[C@@H](CCC(=O)N3CCCCC3)N2C1)c1ccco1 | 4%[70.6 µM] | i | 0%[174 µM] | 1%[172 µM] | -5%[88.5 µM]
COc1ccc(S(=O)(=O)NC[C@@H]2C=C(C)[C@H](CC(=O)N3CCN(C)CC3)C[C@H]2C(C)C)cc1 | 2% | i | ? | ? | -5%
O=C1c2c(nc(COc3ccc4c(c3)OCO4)n2Cc2ccccc2)NCCN1CC1CCOCC1 | -1% | i | -27% | ? | i
Cc1cc(C(=O)N2CCOC[C@H](Oc3cnccn3)C2)n(C)n1 | 0%[70.6 µM] | i | 1%[138 µM] | 0%[172 µM] | -10%[88.5 µM]
O=[S+]1([O-])NC2(CCCN(Cc3ccccc3C(F)(F)F)C2)CNc2ccccc21 (stereo not given) | -29% | i | ? | 45µM* | -1%
CCn1cc(S(=O)(=O)N2CCC3(CC2)CC2C(=O)NCCN2C3)cn1 (stereo not given) | 4% | i | -4% | -2% | 0%
CSCc1noc(CN2CCCC(CO)(CC=C(C)C)C2)n1 (stereo not given) | 3% | i | -7% | ? | -4%
O=C(Nc1nccs1)c1ccc2c(c1)OCCN(CCC(F)(F)F)C2 | -13%[70.6 µM] | ? | ? | ? | -22%[88.5 µM]
CCCc1nc(C(=O)NCc2ccc(-n3ccnc3C)cc2)cs1 | -27% | i | ? | 20µM* | -9%
O=C(COc1ccccc1)Nc1ccc([C@@H](O)[C@H]2COCC(=O)N2Cc2ccc(C(F)(F)F)cc2)cc1 | ? | i | ? | 40µM* | -9%
CC1(Cc2ccc3c(c2)OCO3)CCCN(C(=O)c2cncc(Cl)c2)C1 (stereo not given) | -5% | i | ? | 32µM* | -32%
Cc1nc(CN2C(=O)OC3(CCN(C(=O)Cc4ccc5c(c4)OCO5)CC3)C2(C)c2ccccc2)cs1 (stereo not given) | 5% | i | ? | -12% | -7%
O=C(CNC(=O)c1ccc(-c2cnc3ccccc3c2)cc1)NCc1cccc(F)c1 | / | / | -29% | ? | ?
SMILES | NPR1 antag | Luciferase inh | NIH3T3 tox | HEK cytotox | GPT2 inhibitor
COc1ccc2[nH]cc(CCNC(=O)C3(Cc4ccccc4)CCCCC(=O)N3)c2c1 (stereo not given) | 4% | i | -4% | -21% | 1%
Cc1ccc(C(=O)Nc2cc(C3CC3)nn2-c2ccccc2)cc1 | / | / | ? | ? | i
CN(Cc1ccc(F)cc1)Cc1cnc(S(C)(=O)=O)n1CCCc1ccccc1 | 0% | i | ? | 20µM* | -23%
Cc1nc(CCN(C)C(=O)C2C3C(=O)N(C4CCCCCC4)C[C@@]34C=C[C@@H]2O4)no1 (stereo not given in full) | 6% | i | 3% | i | -2%[11.5 µM]
Cc1ccc(C2Cn3nnc(C(=O)N4CCC(C(=O)NCc5ccc(F)cc5)CC4)c3CO2)cc1 (stereo not given) | -1% | ? | -5% | 1% | i
COc1cccc(CC(=O)N2CCCn3nc(C)c(-c4ccccc4C(C)C)c32)c1 | ? | i | ? | ? | -4%[88.5 µM]
CCN1C(=O)CCN(S(=O)(=O)Cc2ccccc2F)CC12CCOCC2 | 4% | i | i | -4% | -4%
CC1(CNc2ccccc2)COc2ccc(C(=O)N3CCN(c4ccccn4)CC3)cc2N1 (stereo not given) | ? | i | ? | ? | 1%
COc1ccc(-c2cn3c(n2)CO[C@@H](CNC(=O)c2ccccc2OC)C3)cc1 | -30%[70.6 µM] | ? | -7%[138 µM] | 71µM* | -7%[88.5 µM]
CSc1cccc(NC(=O)N2CCC(c3cc(-c4cccc(C)c4)n[nH]3)CC2)c1 | -20% | i | 18µM* | 45µM* | ?
O=C1Nc2ccc(-c3cccc(C(F)(F)F)c3)cc2C(=O)N2CCN(C(=O)c3cccc(F)c3)C[C@H]12 | -4% | ? | ? | 32µM* | -4%
COc1ccc(OC2CCN(C3CCCC3)CC2)c(C(=O)NCCCN2CCCC2=O)c1 | 2% | i | -12% | -22% | i
CCCN(CC1CCOC1)C(=O)Nc1c(C)cccc1C (stereo not given) | 1% | i | i | 5% | -8%
COc1ccc(-c2cc3c(=O)n(CCNC(=O)Cc4ccsc4)ccn3n2)cc1 | -21% | 11µM* | ? | ? | ?
c1ccc(Oc2cc3c(cn2)NCCN(Cc2ccc4[nH]ccc4c2)C3)cc1 | ? | i | ? | 89µM* | -2%[88.5 µM]
O=C1Cc2c(-c3cccc(C(F)(F)F)c3)n[nH]c2CN1CCc1ccncc1 | 3%[70.6 µM] | i | ? | 89µM* | 0%[88.5 µM]
O=C(CCn1cnc2ccccc2c1=O)N[C@@H]1COCC[C@H]1Oc1ccccn1 | -2% | i | -5% | -7% | -18%
O=C1Cc2c(-c3cccc(CO)c3)n[nH]c2CN1Cc1ccccc1F | 1%[70.6 µM] | i | ? | ? | 0%[88.5 µM]
CN(Cc1ccccc1CN1CCCC1)C(=O)C1CC2(CCNCC2)CN1C (stereo not given) | 3% | i | -8% | -11% | -10%
O=C(Cc1c[nH]c2ncc(-c3ccccc3)cc12)NC1CC1 | ? | i | 89µM* | ? | ?
COCCn1c(=O)c2c(n1Cc1ccccc1)CN(C(=O)COc1ccccc1)CC2 | -2%[70.6 µM] | i | 22µM* | i | 1%[88.5 µM]
COc1ccc(-n2nc(C3CCCN(C(=O)c4ccccc4Cl)C3)[nH]c2=O)cc1 (stereo not given) | 0% | i | ? | ? | i
O=C(Cc1ccc(N(Cc2ccc(F)cc2)C(=O)c2ccco2)cc1)Nc1ccc(F)cc1 | -3% | i | 32µM* | ? | i
